# Assay results taken from the supplement of paper PMC10646978.
# ± gives the standard deviation.
# Columns and labels:
# Details in all cases: modulator concentration 10 µM
# [1] = test system: RAW-Dual (murine macrophage reporter line); assay: NF-kB reporter (SEAP) activity fold change vs agonist alone; higher = enhanced NF-kB activity
# In short: (§1)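 Overnight stimulation with a PRR agonist followed pre-incubation for 1 hour at 37 °C with compound at 10 μM final. This was done in RAW-Dual murine macrophage reporter cells seeded at 50 000 per well in 384-well plates. NF-κB (SEAP, QUANTI-Blue absorbance at 620 nm) and IRF (Lucia luciferase, QUANTI-Luc luminescence) were read from the supernatant. Each reporter's fold change relative to the mean agonist-only control on the same plate was averaged over replicate plates.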
# [2] = test system: RAW-Dual (murine macrophage reporter line); assay: IRF reporter (Lucia luciferase) activity fold change vs agonist alone; higher = enhanced IRF activity
# In short: as §1
# [3] = test system: RAW-Dual (murine macrophage reporter line); assay: viability score (confluency relative to resting cells, overnight) (fraction); higher = more viable, active = viable (0.7 or more)
# In short: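 RAW-Dual macrophages in 384-well plates were incubated overnight with compound, final concentration 10 μM. Confluency images from IncuCyte were processed in IncuCyte software into two masks covering all imaged wells. The viability score is each well's confluency relative to resting cells, and a compound met the cutoff when both masks exceeded 70% of resting cells.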
# [4] = agonist: CpG ODN 1826 0.5 ug/mL
SMILES,"NF-kB reporter [1, 4]",NF-kB reporter ([1]; agonist: LPS 0.1 ug/mL),NF-kB reporter ([1]; agonist: MPLA […]),IRF reporter ([2]; agonist: 3'3'-cGAMP 10 ug/mL),IRF reporter ([2]; agonist: LPS 0.1 ug/mL),IRF reporter ([2]; agonist: MPLA […]),viability score [3]
Cc1ccc(C)c(Cc2cc([N+](=O)[O-])ccc2C)c1,0.287 ± 0.023,0.436 ± 0.081,0.726 ± 0.026,1.28 ± 0.081,1.01 ± 0.084,1.57 ± 0.28,0.996 (active)
O=C(CC1Sc2ccccc2NC1=O)Nc1ccccc1Cl (stereo unspecified),1 ± 0.079,0.989 ± 0.067,1.01 ± 0.036,1.15 ± 0.21,1.04 ± 0.043,1.04 ± 0.15,1 (active)
O=C(COCc1ccccc1)NC1CCC(F)(F)CC1,0.891 ± 0.068,1.03 ± 0.14,0.777 ± 0.057,0.643 ± 0.036,1.1 ± 0.069,1.02 ± 0.36,1.01 (active)
CC1(C)CC(NC(=O)c2cccnc2-c2nc3ccccc3s2)CC(C)(C)N1,0.747 ± 0.078,0.964 ± 0.083,0.948 ± 0.19,0.892 ± 0.048,1.06 ± 0.067,1.12 ± 0.09,0.998 (active)
COc1ccc(CCC(=O)NCc2nc(N(C)C)nc(N3CCCCC3)n2)cc1,0.8 ± 0.074,1.11 ± 0.11,0.881 ± 0.033,0.801 ± 0.029,1.01 ± 0.078,0.661 ± 0.12,1 (active)
Cc1cc(=O)n(CC(=O)N2CCC(c3ccccc3F)S(=O)(=O)CC2)cn1 (stereo unspecified),1.01 ± 0.06,1.07 ± 0.084,0.953 ± 0.09,1 ± 0.063,1.12 ± 0.081,1.04 ± 0.091,1 (active)
Cc1c(OCC(F)(F)F)ccnc1CS(=O)c1nc2ccccc2[nH]1 (stereo unspecified),1 ± 0.16,0.915 ± 0.28,0.929 ± 0.063,0.699 ± 0.037,1.11 ± 0.3,1.07 ± 0.096,0.984 (active)
O=C(NCC(O)c1ccc(C(F)(F)F)cc1)c1cc(Br)cs1 (stereo unspecified),0.931 ± 0.047,0.981 ± 0.077,0.865 ± 0.043,1.14 ± 0.058,1.21 ± 0.077,1.22 ± 0.14,0.66 (inactive)
CN(C)CCCC1(c2ccc(F)cc2)OCc2cc(C#N)ccc21.O=C(O)C(=O)O (stereo unspecified),1.13 ± 0.21,1.12 ± 0.32,1.07 ± 0.077,0.836 ± 0.047,1.28 ± 0.3,1.29 ± 0.1,0.993 (active)
C=CC(=O)Nc1cccc(Nc2nc(Nc3ccc(N4CCN(C(C)=O)CC4)cc3OC)ncc2C(F)(F)F)c1,0.634 ± 0.16,0.662 ± 0.035,0.977 ± 0.086,0.0805 ± 0.0073,0.438 ± 0.14,0.406 ± 0.04,0.926 (active)
Cc1nc2ccc(Cl)cn2c(=O)c1NC(=O)c1c(F)cccc1Cl,0.78 ± 0.034,1.05 ± 0.11,0.96 ± 0.083,1.05 ± 0.049,1.09 ± 0.25,1.2 ± 0.41,0.965 (active)
CCOC(=O)C1=C(C)NC(C)=C(C(=O)OC)C1c1ccc(Cl)cc1 (stereo unspecified),0.607 ± 0.14,0.448 ± 0.035,0.563 ± 0.062,1 ± 0.057,1.01 ± 0.1,1.26 ± 0.21,0.598 (inactive)
CS(=O)(=O)O.O=C(NC1CCN(CCCCC2(C(=O)NCC(F)(F)F)c3ccccc3-c3ccccc32)CC1)c1ccccc1-c1ccc(C(F)(F)F)cc1,0.0785 ± 0.0033,0.0479 ± 0.004,0.118 ± 0.0076,0.0799 ± 0.0056,0.0322 ± 0.0052,0.0401 ± 0.0064,0.258 (inactive)
